Data from PubChem BioAssay (NCATS).
Inconclusive results are not listed. Unmarked numbers belong to inactive results. The call rests on the fitted dose curve; in most records, active means well fitted inhibition curve with a large enough effect; inconclusive means small, poorly fitted or top-dose-only effect, or effect the other way; inactive means flat fitted curve, though single readings scatter.

What follows are compounds tested against ATP-dependent 6-phosphofructokinase (Trypanosoma brucei brucei) (UniProt O15648) (assay: qHTS Assay to Find Inhibitors of T. brucei phosphofructokinase: hit validation (AID 492961;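 further: luminescence reports ADP formed as PFK phosphorylates fructose-6-phosphate with ATP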)). Conditions: T. brucei PFK, ADP-Glo luminescence; series mostly up to 51.4 µM; activity change, negative = inhibition: at the top concentration.
ATP-dependent 6-phosphofructokinase (Trypanosoma brucei brucei), sequence (O15648 whole entry, looked up): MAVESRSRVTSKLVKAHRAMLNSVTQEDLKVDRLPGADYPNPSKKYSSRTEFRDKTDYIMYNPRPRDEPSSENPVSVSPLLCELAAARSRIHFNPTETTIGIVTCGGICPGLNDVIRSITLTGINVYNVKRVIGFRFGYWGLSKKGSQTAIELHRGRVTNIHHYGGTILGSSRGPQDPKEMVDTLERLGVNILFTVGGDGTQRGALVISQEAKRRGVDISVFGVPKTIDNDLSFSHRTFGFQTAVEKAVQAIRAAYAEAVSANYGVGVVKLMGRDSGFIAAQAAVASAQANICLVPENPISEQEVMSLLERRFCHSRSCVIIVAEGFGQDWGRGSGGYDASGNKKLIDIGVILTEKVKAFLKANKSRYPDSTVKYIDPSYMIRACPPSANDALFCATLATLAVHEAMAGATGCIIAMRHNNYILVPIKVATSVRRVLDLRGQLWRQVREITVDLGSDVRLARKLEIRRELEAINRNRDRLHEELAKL
In short: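 Reaction: 0.1 M triethanolamine pH 8.0, 5 mM MgCl2, F6P 0.5 mM, ATP 0.1 mM, PFK 1.25 nM, 45 min RT. Read-out: ADP-Glo luminescence. Analysis: concentration-response fits, classed by r2 and efficacy.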
On the % scale 0 is the no-effect control and ±100 the full control effect.

Compound | activity change, negative = inhibition
Cc1ncc(C[n+]2csc(CCOP(=O)(O)O)c2C)c(N)n1 | 0%
CN(C)CCOc1ccc(/C(=C(/CCCl)c2ccccc2)c2ccccc2)cc1 | -5.67%
CCCC(=O)O | -0.335%
CC(C)(COP(=O)(O)OP(=O)(O)OC[C@H]1O[C@@H](n2cnc3c(N)ncnc32)[C@H](O)[C@@H]1OP(=O)(O)O)C(O)C(=O)NCCC(=O)NCCS (stereo partly specified) | -13.3%
c1ccc2c(c1)OCC(CN1CCCCC1)O2 (stereo unspecified) | 4.8%
CCCCC(CC)CCC(CC(C)C)OS(=O)(=O)O (stereo unspecified) | 13.6%
CCc1ncnc2cc(OC)c(OC)cc12 | 6.35%
CC(=O)Nc1c(I)c(C(=O)O)c(I)c(N(C)C(C)=O)c1I | 5.61%
S=C1SCN(Cc2ccccc2)CN1Cc1ccccc1 | -10%
Cc1cccc(Nc2ncccc2C(=O)O)c1C | -4.89%
CC1CCC(NC(=O)N(CCCl)N=O)CC1 (stereo unspecified) | -6.09%
Nc1ncnc2c1ncn2[C@H]1CC[C@@H](CO)O1 | -4.31%
CC(=O)[C@H]1CC[C@H]2[C@@H]3C=CC4=CC(=O)CC[C@@]4(C)[C@H]3CC[C@]12C | 12.5% [at 24.3 µM]
CC(CC=O)CCCC(C)(C)O (stereo unspecified) | -2%
O=P(O)(O)O | 2.68%
NC(=O)[C@@H]1CCCN1C(=O)[C@H](Cc1cnc[nH]1)NC(=O)[C@@H]1CCC(=O)N1 | -4.27%
CC(C)c1nc(N(C)S(C)(=O)=O)nc(-c2ccc(F)cc2)c1/C=C/C(O)CC(O)CC(=O)O (stereo unspecified) | 0.0884%
[O]=[Bi][O]C(=O)[O][Bi]=[O] | 3.68%
OCCOCCOCCO | -4.82%
Cc1c(Cl)cccc1Nc1ncccc1C(=O)O | -11.8%
CC1CCCCN1CCCOC(=O)c1ccccc1 (stereo unspecified) | -7.94%
